Data taken from PubChem BioAssay (NCATS).
Values joined by “and” are separate entries in the source; they are usually repeats but may differ in a detail not shown here. Identical values can stand only once. Results filed as inconclusive are left out. Entries that show only a call come without a potency. Active and inactive are the calls of the source. Unless noted, calls follow the shape of the dose curve; as a rule, active = well fitted curve in the direction sought with a large enough effect; inconclusive = small, poorly fitted or top-dose-only effect, or another doubt; inactive = no such curve, though single readings can be large; an effect the other way counts as inactive or inconclusive.

Experiments:
[1] = Cell Viability - Hek293 (AID 427;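 active = compounds whose dose-response curve shows a full or clear partial loss of cell viability, called from curve shape rather than a numeric limit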;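 also: potency is read from the fitted curve at half-maximal effect; cells exposed to compound for 40 hours at 37 °C before reading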); settings: qHTS
How it was run: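 HEK293 cells in complete medium were exposed to compound for 40 hr at 37 °C, then cellular ATP was read by CellTiter-Glo luminescence. Data were normalized to DMSO (basal) and 100 uM tamoxifen (100% inhibition), and AC50 came from Hill fits.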

[2] = Cell Viability - N2a (AID 540); settings: N2a mouse neuroblastoma cell viability; activity change, negative = cytotoxicity: at 92.2 µM (top of the series); also: nearly all actives have a fitted effect of over 45% in size
How it was run: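 Luminescent ATP signal (CellTiter-Glo, 20 min at room temperature) served as the viability read-out after N2a cells were treated with compounds for 40 hours at 37 °C. Concentration-response data were fitted to the Hill equation for AC50.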

[3] = Cell Viability - SH-SY5Y (AID 544); settings: SH-SY5Y neuroblastoma cell viability; viability change, negative = cytotoxic: at 92.2 µM (top of the series); also: nearly all actives have a fitted effect of over 55% in size
How it was run: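 Luminescent ATP read-out (CellTiter-Glo) measures loss of viable SH-SY5Y neuroblastoma cells after 40 hr compound exposure at 37 °C. AC50 values derive from standard Hill modelling of qHTS concentration-response data.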

[4] = Cellular Toxicity (caspase-3) SHSY5Y (AID 657); settings: SH-SY5Y caspase-3 activation, DMSO zero, 10 µM staurosporine = 100%; series mostly up to 91.7 µM
How it was run: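 Luminescent caspase-3/7 readout (aminoluciferin release) in SH-SY5Y cells after 16 h compound exposure in complete medium. Activity scaled between DMSO basal and 10 uM staurosporine as 100%; concentration-response fitted to Hill equation for AC50.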

[5] = Cellular Toxicity (caspase-3) Mesangial (AID 660); settings: mesangial cells, normalized: DMSO 0%, 100 µM tamoxifen 100%; series mostly up to 91.7 µM;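 also: combined caspase 3 and 7 activity read by Caspase-Glo luminescence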
How it was run: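 Mesangial cells, 1000/well, 5 h settle at 37 °C; compound 16 h, 37 °C; Caspase-Glo 3/7 reagent 20 min RT; luminescence. Norm.: DMSO = 0%, tamoxifen 100 uM = 100%. AC50, Hill fit.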

[6] = Cellular Toxicity (caspase-3) NIH 3T3 (AID 666); settings: NIH 3T3 caspase-3 activation, apoptosis/toxicity; series mostly up to 92.2 µM;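 also: caspase signal read after 16 h compound exposure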
How it was run: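 Luminescence from aminoluciferin released by caspase-3/7 cleavage of a peptide substrate served as read-out. Mouse fibroblast NIH 3T3 cells were exposed to compounds over a concentration range for 16 hours, and AC50 values came from standard Hill modelling.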

[7] = Cell Viability - LYMP2-001 (AID 921); settings: LYMP2-001 lymphoblastoid cell viability; series mostly up to 92.2 µM;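 also: cells exposed to compound for 24 h at 37 °C; nearly all actives have a fitted effect of over 70% in size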
How it was run: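 CellTiter-Glo luminescence (intracellular ATP) after 24 hr compound exposure at 37 C, 2500 lymphoblastoid cells/well in complete medium. AC50 fitted with standard Hill equation; tetraoctylammonium bromide positive control.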

[8] = MultiTox-Fluor Cytotoxicity Assay - LYMP1-002 - Dead Cells (AID 960); settings: LYMP1-002 lymphoblastoid cells, dead-cell protease fluorescence; series mostly up to 46.1 µM; also: nearly all actives have a fitted effect of over 60% in size
How it was run: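 LYMP1-002 cells 2500/well; 5 hr 37 C pre-incubation; compound 16 hr 37 C; MultiTox-Fluor reagent 60 min RT; dead-cell fluor Ex/Em 485/520. Norm. to DMSO (0%) vs 15 uM tetraoctylammonium bromide (100%); Hill AC50.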

[9] = Cell Viability - LYMP2-009 (AID 968); settings: LYMP2-009 lymphoblastoid cell viability; series mostly up to 92.2 µM;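 also: cells exposed to compound for 24 h at 37 °C; nearly all actives have a fitted effect of over 55% in size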
[10] = Cell Viability - LYMP2-006 (AID 978); settings: LYMP2-006 lymphoblastoid cell viability, qHTS; series mostly up to 92.2 µM;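 also: cells exposed to compound for 24 hours; nearly all actives have a fitted effect of over 60% in size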
How it was run: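 qHTS, 1536-well; 2500 cells/well, 5 hr 37 C; cpd 24 hr 37 C; CellTiter-Glo 30 min RT; luminescence. Tetraoctylammonium bromide pos. ctrl. AC50 via Hill eqn.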

[11] = target: Vitamin D3 receptor (Homo sapiens) (UniProt P11473); experiment: qHTS assay for small molecule antagonists of vitamin D receptor signaling (AID 588541; calls by dose curve;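 also: receptor activated by calcitriol during compound treatment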); settings: HEK293T VDR-UAS-bla, beta-lactamase ratio, antagonist mode; series mostly up to 76.7 µM
How it was run: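 VDR-UAS-bla HEK293T cells in 2% charcoal-stripped FBS were stimulated with 1-alpha,25-dihydroxyvitamin D3 (3 nM final) plus compound for 16 h at 37 C. The beta-lactamase CCF4 readout was normalized to 50 nM agonist and DMSO, and Hill fits gave IC50.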

[12] = qHTS assay for small molecule agonists of retinoid X receptor alpha signaling (AID 588544; calls by dose curve); settings: HEK293T RXRa-UAS-bla, beta-lactamase reporter, 18 h; 530 nm emission
[13] = target: Retinoic acid receptor RXR-alpha (Homo sapiens) (UniProt P19793); experiment: as above; settings: HEK293T RXRa-UAS-bla, beta-lactamase reporter, 18 h; series mostly up to 76.7 µM
[14] = target: Thyroid hormone receptor beta (Homo sapiens) (UniProt P10828); experiment: qHTS assay for small molecule antagonists of thyroid hormone receptor beta signaling (AID 588547; active = well fitted inhibition curve with a large enough effect in the signal ratio, with a control signal flat, not every such curve was filed as active; the % refers to the signal ratio;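 also: cells stimulated with 0.4 nM T3 agonist during compound exposure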); settings: TR-UAS-bla HEK293, beta-lactamase ratio, antagonist mode, 18 h
How it was run: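 TR-UAS-bla GripTite HEK293 cells in 2% charcoal/dextran FBS medium; compounds 0.59 nM to 92 uM with T3 at 0.4nM final, 18 h at 37 C. Beta-lactamase read by CCF4 fluorescence (460/530 nm); Hill fits gave IC50 and efficacy.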

[15] = qHTS assay for small molecule disruptors of the mitochondrial membrane potential - 1 hr assay (AID 651754; calls by dose curve; also: nearly all actives have a fitted effect of over 35% in size); settings: series mostly up to 92.2 µM
How it was run: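 HepG2, 2,000 cells/well, overnight attachment; cpd or DMSO 1 hr, 37C/5% CO2; Mito-MPS dye 30 min, 37C; fluorescence monomer (490/535) and aggregate (540/590).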

[16] = qHTS assay for small molecule disruptors of the mitochondrial membrane potential - 5 hr assay (AID 651755; calls by dose curve; also: nearly all actives have a fitted effect of over 40% in size); settings: JC-1-type ratio dye; series mostly up to 92.2 µM
How it was run: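 HepG2 cells (2,000/well), attached overnight, exposed to compound 5 hr at 37C, then Mito-MPS dye 30 min. Fluorescence read for monomers (490/535 nm) and aggregates (540/590 nm).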

[17] = target: Nuclear receptor ROR-gamma (Homo sapiens) (UniProt P51449); experiment: qHTS assay for small molecule antagonists of the retinoid-related orphan receptor gamma (ROR-gamma) signaling pathway (AID 651802); settings: ROR-gamma antagonist cell reporter assay; series mostly up to 92.2 µM;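 also: CHO cells with doxycycline-induced ROR-gamma expression; luciferase reporter luminescence driven by ROR response element; nearly all actives have a fitted effect of over 60% in size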
How it was run: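 CHO, TET-inducible ROR + RORE-LUC reporter, 1536-well qHTS. Compound pinned, doxycycline added, 16hr 37C/5% CO2. ONE-Glo, 30 min RT, luminescence; signal drop scored as antagonism.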

[18] = qHTS assay for small molecule agonists of the antioxidant response element (ARE) signaling pathway measured by Nrf2-dependant transcriptional activity - cell viability counter screen (AID 720653; active = well fitted curve in the direction sought with a large enough effect in the repeat runs; an effect the other way counts as inactive or inconclusive); settings: ARE-bla HepG2 viability, CellTiter-Glo ATP luminescence, 16 h; stronger effect = lower value
How it was run: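 ARE-bla HepG2 cells treated with compounds for 16 h at 37C; this counter screen measures viability as intracellular ATP by CellTiter-Glo luminescence after 30 min at room temperature.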

[19] = Cellular Toxicity (caspase-3) H-4-II-E (AID 663); settings: H-4-II-E rat hepatoma; Potency: caspase-3 activation; series mostly up to 92.2 µM;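 also: cells exposed to compound for 16 hr before readout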
How it was run: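 Rat hepatoma H-4-II-E cells (1500/well) plated 5 hr, then exposed to compound titrations for 16 hr at 37 °C. Caspase-Glo 3/7 luminescence read after 20 min at RT; data normalized to DMSO and 100 uM tamoxifen, AC50 from Hill fits.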

[20] = qHTS assay for cell viability of HEK293 cells (AID 743288); settings: ATP luminescence (CellTiter-Glo), 18 h, stronger effect = lower value; also: nearly all actives have a fitted effect of over 50% in size
How it was run: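 Environmental chemicals tested in qHTS format against parental HEK293 cells; 18 h treatment, 37 C; read-out ATP luminescence (CellTiter-Glo), 30 min RT development.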

Sequence of Vitamin D3 receptor (Homo sapiens) (P11473 whole entry, looked up): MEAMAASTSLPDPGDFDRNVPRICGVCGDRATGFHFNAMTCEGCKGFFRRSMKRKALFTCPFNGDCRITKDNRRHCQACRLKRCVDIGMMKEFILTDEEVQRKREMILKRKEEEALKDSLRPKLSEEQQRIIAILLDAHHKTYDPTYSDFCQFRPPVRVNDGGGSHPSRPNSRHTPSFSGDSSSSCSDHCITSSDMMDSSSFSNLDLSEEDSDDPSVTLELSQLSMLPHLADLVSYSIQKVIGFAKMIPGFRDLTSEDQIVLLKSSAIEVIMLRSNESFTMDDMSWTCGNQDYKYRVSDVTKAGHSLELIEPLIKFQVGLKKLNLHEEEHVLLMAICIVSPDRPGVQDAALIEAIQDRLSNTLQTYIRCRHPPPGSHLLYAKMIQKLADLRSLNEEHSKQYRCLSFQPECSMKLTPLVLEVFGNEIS
Sequence of Nuclear receptor ROR-gamma (Homo sapiens) (P51449 whole entry, looked up): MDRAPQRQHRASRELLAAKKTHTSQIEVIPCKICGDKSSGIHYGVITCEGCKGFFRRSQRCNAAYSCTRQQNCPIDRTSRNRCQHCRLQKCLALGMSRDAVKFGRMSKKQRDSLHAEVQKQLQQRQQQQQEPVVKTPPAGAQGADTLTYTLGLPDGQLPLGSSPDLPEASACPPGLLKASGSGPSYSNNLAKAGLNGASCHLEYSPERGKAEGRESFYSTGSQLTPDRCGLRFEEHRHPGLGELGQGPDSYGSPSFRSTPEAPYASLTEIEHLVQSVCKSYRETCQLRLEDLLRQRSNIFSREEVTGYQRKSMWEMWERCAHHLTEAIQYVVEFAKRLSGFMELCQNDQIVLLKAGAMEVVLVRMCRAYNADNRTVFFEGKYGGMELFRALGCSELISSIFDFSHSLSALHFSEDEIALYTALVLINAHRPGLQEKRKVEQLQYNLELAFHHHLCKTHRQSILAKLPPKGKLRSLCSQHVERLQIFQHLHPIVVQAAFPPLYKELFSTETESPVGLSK
Sequence of Thyroid hormone receptor beta (Homo sapiens) (P10828 whole entry, looked up): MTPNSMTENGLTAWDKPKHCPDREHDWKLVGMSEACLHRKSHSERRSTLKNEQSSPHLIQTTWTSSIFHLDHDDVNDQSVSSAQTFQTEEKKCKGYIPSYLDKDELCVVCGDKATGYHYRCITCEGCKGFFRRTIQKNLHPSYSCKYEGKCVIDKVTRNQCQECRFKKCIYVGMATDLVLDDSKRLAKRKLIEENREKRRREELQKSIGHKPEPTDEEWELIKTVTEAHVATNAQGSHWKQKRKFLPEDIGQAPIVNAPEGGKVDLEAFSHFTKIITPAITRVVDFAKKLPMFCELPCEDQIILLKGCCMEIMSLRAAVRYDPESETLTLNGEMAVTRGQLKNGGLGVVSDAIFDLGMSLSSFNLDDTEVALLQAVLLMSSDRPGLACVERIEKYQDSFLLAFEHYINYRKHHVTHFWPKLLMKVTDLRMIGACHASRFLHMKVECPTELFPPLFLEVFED
Sequence of Retinoic acid receptor RXR-alpha (Homo sapiens) (P19793 whole entry, looked up): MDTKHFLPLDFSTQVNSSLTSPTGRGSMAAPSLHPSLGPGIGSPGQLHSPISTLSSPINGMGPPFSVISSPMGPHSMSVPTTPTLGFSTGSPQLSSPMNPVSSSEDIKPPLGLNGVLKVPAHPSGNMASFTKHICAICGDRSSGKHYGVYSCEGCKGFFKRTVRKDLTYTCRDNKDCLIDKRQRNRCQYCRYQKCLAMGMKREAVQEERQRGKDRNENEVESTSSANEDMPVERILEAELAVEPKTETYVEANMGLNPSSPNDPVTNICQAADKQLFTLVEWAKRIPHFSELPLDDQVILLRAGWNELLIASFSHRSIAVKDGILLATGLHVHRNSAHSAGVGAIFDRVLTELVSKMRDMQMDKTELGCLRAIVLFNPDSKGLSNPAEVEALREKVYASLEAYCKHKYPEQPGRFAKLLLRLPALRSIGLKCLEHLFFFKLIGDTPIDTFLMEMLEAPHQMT

Compound	Potency [1]	Potency [2]	Potency [3]	outcome [4]	outcome [5]	Potency [6]	Potency [7]	Potency [8]	Potency [9]	Potency [10]	outcome [11]	max response [12]	outcome [13]	activity change % (negative = inhibition) [14]	Potency [15]	Potency [16]	Potency [17]	max response [18]	Potency [19]	max response [20]
N#CCc1ccccc1	> 92 µM (inactive)	inactive	inactive	inactive	inactive	inactive	inactive	inactive	inactive	inactive	inactive	-3.72%	inactive	23.1% (inactive)	inactive	inactive	inactive	-1.59% (inactive)		
C=CCBr	> 92 µM (inactive)	inactive	inactive	inactive					inactive	inactive	inactive	-11.7%	inactive	-19.2% (inactive)	inactive	inactive	inactive	-1.79% (inactive)	inactive	-2.53% (inactive)
O=Cc1ccc2c(c1)OCO2	> 92 µM (inactive)	inactive	inactive	inactive	inactive	inactive	inactive	inactive		inactive	inactive	19.3%	inactive	5.85% (inactive)	inactive	inactive	inactive	2.8% (inactive)	inactive	-0.123% (inactive)
O=Cc1ccc(Cl)cc1Cl	> 92 µM (inactive)	inactive	inactive	inactive		inactive		inactive	inactive	inactive	inactive	-11.7%	inactive	0.009% (inactive)	inactive	inactive	inactive		inactive	-8.13% (inactive)
c1ccc(C2CO2)cc1 (stereo not given)	> 92 µM (inactive)	inactive	inactive	inactive	inactive	inactive	inactive	inactive	inactive		inactive	-3.27%	inactive		inactive	inactive	inactive	-5.33% (inactive)	inactive	-9.74% (inactive)
C=COC(C)=O	> 92 µM (inactive)	inactive	inactive	inactive	inactive	inactive	inactive	inactive	inactive	inactive	inactive	-12.6%	inactive	0.373% (inactive)	inactive	inactive	inactive	7.83% (inactive)	inactive	-3.61% (inactive)
ClCC(Br)CBr (stereo not given)	> 92 µM (inactive)	inactive	inactive		inactive	inactive		inactive	inactive	inactive	inactive	-9.36%	inactive	6.39% (inactive)	inactive	inactive	inactive	3.72% (inactive)	inactive	-7.97% (inactive)
Cl/C=C/Cl	> 92 µM (inactive)	inactive	inactive	inactive	inactive	inactive	inactive	inactive	inactive	inactive	inactive	1.12%	inactive	-4.77% (inactive)			inactive	1.77% (inactive)	inactive	-15.8% (inactive)
Nn1cnnc1	> 92 µM (inactive)	inactive	inactive		inactive	inactive	inactive	inactive	inactive	inactive	inactive	6.31%	inactive	12.8% (inactive)	inactive	inactive	inactive	-3.98% (inactive)		-1.3% (inactive)
CC(=O)[O-].CC(=O)[O-].CC(=O)[O-].[Cr+3]	> 92 µM (inactive)	inactive	inactive	inactive	inactive	inactive	inactive	inactive	inactive	inactive		-6.52%	inactive	2.34% (inactive)	inactive	inactive		2.78% (inactive)	inactive	-3.81% (inactive)
CC(Cl)(Cl)Cl	> 92 µM (inactive)	inactive	inactive	inactive	inactive	inactive	inactive		inactive	inactive	inactive	-3.95% and -14.6%	inactive	0.316% (inactive) and -7.15% (inactive)	inactive	inactive	inactive	0.834% (inactive) and -5.56% (inactive)	inactive	6.17% (inactive) and -1.09% (inactive)
O=C(O)c1cccc(Cl)c1	> 92 µM (inactive)	inactive	inactive	inactive	inactive	inactive	inactive	inactive	inactive	inactive	inactive	-9.83%	inactive	7.72% (inactive)	inactive	inactive		-8.47% (inactive)		-0.932% (inactive)
ClCCCCl	> 92 µM (inactive)	inactive	inactive	inactive	inactive	inactive	inactive	inactive	inactive		inactive	1.73%	inactive	17.8% (inactive)	inactive	inactive	inactive		inactive	2.44% (inactive)
